B2AR arrestin – agonists driving beta-arrestin recruitment to human beta2-adrenergic receptor; P07550; beta-arrestin recruitment to beta2AR, cell-based reporter; Potency, µM (top dose mostly 46.1 µM), inactives show at the highest dose activation, usual class: activators; 330,000 tested, 0.02% active; AID 492947; active = well fitted activation curve with a large enough effect; inconclusive = small, poorly fitted or top-dose-only effect;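 also: potency is read from the fitted curve at half-maximal effect; 0% = DMSO controls and full agonism = EC100 isoproterenol or metaproterenol; nearly all actives have a fitted effect of over 65% in size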
D3 antag – D3 dopamine receptor (human) antagonism. 360,000 tested, 2.5% active. max response, negative = inhibition, %. D3R cells, DiscoveRx beta-arrestin luminescence, antagonist mode; hits give low values. P35462; in the data active = max response below about -50%; inconclusive = no clear call, values can overlap the other calls; also: % is scaled to controls: 0 for no effect and ±100 for the full control effect
Target sequence (P35462 whole entry, looked up): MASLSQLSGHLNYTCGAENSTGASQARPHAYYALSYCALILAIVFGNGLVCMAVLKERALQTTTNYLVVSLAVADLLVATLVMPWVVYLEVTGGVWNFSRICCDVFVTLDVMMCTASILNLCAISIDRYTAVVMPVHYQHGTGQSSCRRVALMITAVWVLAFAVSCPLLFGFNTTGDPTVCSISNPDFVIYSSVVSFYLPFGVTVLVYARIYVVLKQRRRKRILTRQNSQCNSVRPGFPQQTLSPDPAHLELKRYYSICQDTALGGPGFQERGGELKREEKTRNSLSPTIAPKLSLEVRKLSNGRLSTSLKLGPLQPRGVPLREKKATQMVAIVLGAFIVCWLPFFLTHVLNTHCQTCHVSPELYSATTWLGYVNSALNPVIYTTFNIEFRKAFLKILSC
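Cells expressing the human receptor were seeded at 1500 cells/well, incubated overnight at 37 degrees C in 5% CO2, then exposed to library compounds with dopamine controls for 90 minutes at 37 degrees C before luminescent detection.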
D3 ag – activates the human D3 dopamine receptor; P35462; D3R DiscoveRx beta-arrestin cells, luminescence, 90 min; max activation, %; 410,000 tested, 0.58% active; in the data active = max activation above about 30%; also: 0% is about no effect
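Agonist mode: compounds and dopamine controls were applied to plated cells for 90 min at 37 degrees C after an overnight attachment at 1500 cells/well. Luminescent read-out followed 30 - 60 minutes at room temperature with DiscoveRx detection reagent.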
TSHR antagonist – antagonists of human thyroid stimulating hormone receptor; P16473; TSHR-expressing cells, TSH-stimulated cAMP HTRF, 2 h; hits give low values; activity change, negative = inhibition, % at 11.5 µM; 330,000 tested, 0.2% active; AID 504810;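 active = activity change below a set negative limit, meaning inhibition stronger than a set level, cut at about -70% in these data; inconclusive = activity change between two set negative limits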; also: % is scaled to controls: 0 for no effect and ±100 for the full control effect
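Competitive HTRF cAMP read-out (cryptate anti-cAMP antibody, cAMP-d2; 30 min, room temperature) in freshly harvested TSHR cells. Compounds added before TSH at EC80 (4nM final), followed by 2 hours' incubation at 37 deg C.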
An asterisk follows results filed as active; ? = inconclusive; · = no result given; ! = a repeat was not active. Most compounds without a hit are left out; they make up all but 2.9% or so of the library.

SMILES | B2AR arrestin | D3 antag | D3 ag | TSHR antagonist
CNCC(O)c1ccc(OC(=O)C(C)(C)C)c(OC(=O)C(C)(C)C)c1 (stereo unspecified) | ? | -4 | 40*! | -2
CC(C)N1CCOC(c2ccc(O)c(O)c2)C1 (stereo unspecified) | · | 19 | 95* | ·
CCC1C=CC=CC[C@H](C)[C@@H](O)[C@](C)(O)C(=O)[C@@H](C)[C@H](O)[C@@H](C)C(=O)[C@H](C)[C@@H](O)[C@H](C)C=CC(=O)OC2[C@@H](C)C(CC1)OC1(CC[C@@H](C)C(C[C@H](C)O)O1)[C@@H]2C (stereo partly specified) | 0% | · | · | -80*
O=C(Nc1ccc(F)c(Cl)c1)N(Cc1ccc2c(c1)OCO2)C1CCN(Cc2ccccc2)CC1 | · | · | -28 | ·
CN(C)CCCCCCN(C)C (tested in a mixture with another compound) | · | · | 8 | ·
CC(C)[C@H]1C(=O)N2CCC[C@H]2[C@]2(O)O[C@](NC(=O)[C@@H]3C=C4c5cccc6[nH]cc(c56)C[C@H]4N(C)C3)(C(C)C)C(=O)N12 | -2% | 0 | 10 | 14
O=C(c1ccc2c(c1)OCO2)C1CCCN(CC2CCCCC2)C1 (stereo unspecified) | 0% | -83* | -26 | 2
COc1cccc(C(=O)C2CCCN(Cc3ccc4nsnc4c3)C2)c1 (stereo unspecified) | 0% | -5 | -13 | -4
CC(C)(C)NC[C@H](O)c1ccc(O)cc1Cl | · | · | 5 | ·
C(=NN1CCCCCC1)c1c[nH]c2ccccc12 | · | -1 | 0 | ·
CCn1nc(-c2cccs2)nc2c(=O)n(C)c(=O)nc1-2 | 0% | -81* | -16 | -29
COc1c(C)cc(C(=O)C2CCCN(Cc3cccc(O)c3)C2)cc1C (stereo unspecified) | 0% | -60* | -19 | 3
CO/C=C(/C(=O)OC)c1ccccc1Oc1cc(Oc2ccccc2C#N)ncn1 | · | · | 22 | ·
Cc1ccc(CN2CCCC(C(=O)c3sccc3C)C2)o1 (stereo unspecified) | -1% | -52* | -24 | -7
O=[N+]([O-])c1cccc(CCl)c1 | 0% | -117* | -97 | 16
Cc1[nH]c2ccccc2c1C1=CCNCC1 | 0% | ? | -24 | 32
Clc1ccc2[nH]c3c(c2c1)CCNC3 | 3% | -70* | -17 | 7
O[C@H]1[C@H]2[C@H](O)CCCN2C[C@H]1O | · | · | -15 | ·
O=C1C=C2C=C[C@@H]3C[C@@]2(O1)[C@H]1CCCCN31 | · | · | -16 | ·
O=C(COc1ccccc1)N1CCN(CC2CC=CCC2)CC1 (stereo unspecified) | -1% | -57* | -14 | -12
CCOc1cc(CNCCc2c[nH]c3ccccc23)cc(Cl)c1OCC | 0% | -76* | -29 | 5
CCOP(=O)(OCC)O/C(=C/Cl)c1ccc(Cl)cc1Cl | · | · | 2 | ·
Cc1ccc(-n2c(C)nc3ccccc3c2=O)c(C)c1 | 0% | 26 | 5 | -72*
CCOCCCNC(=O)CN1C2CCC1CC(O)(c1ccc(OC)cc1)C2 (stereo unspecified) | 0% | -72* | -29 | 1
O=S(=O)(c1ccc(F)cc1)N1CCCCC1c1cccnc1 (stereo unspecified) | 0% | 6 | -3 | 6
SMILES | B2AR arrestin | D3 antag | D3 ag | TSHR antagonist
COc1ccccc1CN1CCCCC1c1cccnc1 (stereo unspecified) | 0% | -9 | 33* | -9
COc1ccc2c(c1O)[C@]13CCN(C)[C@H](C2)[C@@H]1CCC(=O)C3 | 4% | -2 | 0 | -10
CC(C)C[C@H]1C(=O)N2CCCC2[C@]2(O)O[C@](NC(=O)[C@@H]3C=C4c5cccc6[nH]cc(c56)CC4N(C)C3)(C(C)C)C(=O)N12 (stereo partly specified) | 0% | ? | 14 | -10
C=CC[C@]1(O)CC[C@H]2[C@@H]3CCC4=CCCC[C@@H]4[C@H]3CC[C@@]21C | · | · | 1 | ·
Cc1cccc(-n2c(/C=C\c3cccc(Br)c3)nc3ccccc3c2=O)c1 | · | · | 5 | ·
C=CCN1CCc2cccc3c2[C@H]1Cc1ccc(O)c(O)c1-3 | 0% | -24 | 116* | 8
O=[As](O)(O)c1ccc(N=Nc2ccc(O)cc2)cc1 | -1% | -99* | -13 | -8
CCCC[N+]12C3C[C@H](C4[C@H](O)[C@]5(C[C@@H]41)c1ccccc1N(C)[C@@H]35)[C@H](CC)[C@H]2O (stereo partly specified) | 0% | -2 | -12 | 5
CC(C)CCC1(CCc2ccncc2)C(=O)NC(=O)NC1=O | 0% | 25 | -2 | 8
CC(NCc1ccccc1Cl)C(O)c1ccccc1 (stereo unspecified) | -1% | ? | -22 | 22
CC[C@H](O)C(C[C@H](C)N(C)C)(c1ccccc1)c1ccccc1 | · | · | -7 | ·
Fc1ccc(CCNCc2cccc(Cl)c2)cc1 | 0% | -56* | -29 | 24
CN1CC=C(c2c[nH]c3ccccc23)CC1 | 5% | -85* | -16 | -4
CC(C)=CCN1CC[C@]2(C)c3cc(O)ccc3C[C@H]1[C@H]2C | · | · | -24 | ·
COC(=O)C1C2CC[C@@H](CC1OC(=O)c1ccccc1)N2 (stereo partly specified) | 0% | 19 | 41* | 4
ClC=C(Cl)Cl | · | · | 3 | ·
Nc1ccc(N2CCN(Cc3ccccc3Cl)CC2)c(Cl)c1 | 0% | -57* | -19 | 8
CC(Cc1ccccc1)[n+]1cc(/N=C(\[O-])Nc2ccccc2)on1 (stereo unspecified) | 0% | -54* | 1 | -11
COc1ccc(OCC(=O)N2CCN(Cc3cc(=O)n4nc(-c5ccccc5C)sc4n3)CC2)cc1 | · | · | -5 | ·
